Bioassay records: PubChem BioAssay, several laboratories
CHT allo act: allosteric activators of human choline transporter CHT; 310,000 tested, 0.49% active; AID 488977; B-score at 10 µM; Q9GZV3; CHT-expressing cells, membrane potential dye, choline EC20; active compounds read high; LV-AA mutant CHT in HEK293 cells;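 active = initial fluorescence not abnormally high and integrated response B-score, plate-corrected, over 3 SD above library mean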
Target sequence (Q9GZV3 whole entry, looked up): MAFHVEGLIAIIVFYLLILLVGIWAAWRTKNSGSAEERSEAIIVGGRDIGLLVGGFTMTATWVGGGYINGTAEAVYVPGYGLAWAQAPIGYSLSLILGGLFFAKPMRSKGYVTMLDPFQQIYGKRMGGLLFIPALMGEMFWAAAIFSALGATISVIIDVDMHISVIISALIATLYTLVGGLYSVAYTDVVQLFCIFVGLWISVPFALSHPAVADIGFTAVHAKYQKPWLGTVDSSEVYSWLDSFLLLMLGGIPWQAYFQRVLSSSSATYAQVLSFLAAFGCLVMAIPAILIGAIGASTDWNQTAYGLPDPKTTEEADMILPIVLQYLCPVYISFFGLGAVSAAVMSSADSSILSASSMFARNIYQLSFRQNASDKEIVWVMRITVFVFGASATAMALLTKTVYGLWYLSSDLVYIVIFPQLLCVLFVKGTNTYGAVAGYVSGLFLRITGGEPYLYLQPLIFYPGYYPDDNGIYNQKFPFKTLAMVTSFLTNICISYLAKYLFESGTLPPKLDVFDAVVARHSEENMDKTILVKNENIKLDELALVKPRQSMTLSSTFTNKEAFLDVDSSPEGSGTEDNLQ
CHT block: inhibits the human high affinity choline transporter; B-score at 10 µM; CHT-expressing cells, membrane potential dye, choline response; active compounds read low; 310,000 tested, 0.86% active;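 active = B-score over 3 SD under the library average, and starting fluorescence ratio not unusually high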;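 also: choline stimulus applied at its EC90 after an EC20 pre-addition; B-score computed on integrated fluorescence ratio after choline addition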
PKA-R2B act: activators of human PKA-R2B complex; P22694+P31323; PKA-R2B holoenzyme dissociation, Cy5-IP20 fluorescence polarization; R2B truncated from residue 108, S112A mutant; 0% DMSO only, 100% 113 µM cGMP; activation, % at 11.4 µM; 340,000 tested, 0.079% active; AID 504700;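 active = activation above a cutoff set at the mean over all compounds plus 3 SD, cut at about 18% in these data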;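 also: higher means more holoenzyme dissociation and a rise in polarization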
ANO1 block: blocks the mouse calcium-activated chloride channel TMEM16A | HEK293 TMEM16A/YFP iodide influx fluorescence, ionomycin | normalized B-score (activity score, 25-100; higher = stronger inhibition) at 10 µM | 310,000 tested, 1.2% active | AID 588511;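 active = ratio plate-corrected score three or more library SD toward inhibition, starting fluorescence score within five deviations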;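 also: score derived from kinetic fluorescence span divided by baseline fluorescence per well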
PKA-R1A act: activates the PKA-R1A holoenzyme complex | PKA-R1A dissociation, Cy5-IP20 fluorescence polarization; scaled: DMSO 0%, 113 µM cGMP 100% | activation, % at 11.4 µM | 340,000 tested, 0.083% active;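 active = percent activation above the mean of all tested compounds plus 3 SD, cut at about 19% in these data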;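 also: higher means more PKAc released from R1A so a rise in polarization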
TMEM16A act: activates or potentiates the mouse TMEM16A chloride channel; Q8BHY3; HEK293 TMEM16A/YFP-H148Q/I152L, iodide quench fluorescence; active compounds read low; B-score at 10 µM; 340,000 tested, 0.3% active;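 active = fluorescence-ratio B-score plate-corrected deviation score at least 3 library SD below zero, with starting fluorescence score within 5 deviations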;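 also: channel opened by trigger with iodide after compound preincubation; score built on the fluorescence ratio of max minus min over baseline; more negative score means more quench and so TMEM16A activation or potentiation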
CHT inh conf: confirmation of human choline transporter CHT inhibitors. AID 493221. CHT-expressing cells, choline membrane potential dye; LV-to-AA substituted CHT, HEK293 cells. 2,400 tested, 70% active. CHT activity remaining % of control (active compounds read low), % at 10 µM. shares compounds with CHT block;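 active = choline transporter activity left, mean of duplicates at 10 µM, below buffer-only control mean minus 3 SD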;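 also: depolarization triggered by choline at its EC90 following an EC20 pre-addition; 0% = hemicholinium-3 full block and 100% = buffer-only control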
HEK293 CHT ctr: activity in parental HEK293 cells lacking CHT | shares compounds with CHT block | membrane potential dye, choline response; active = decrease or increase beyond buffer ±3SD | membrane potential ratio readout (active if shifted either direction beyond buffer ±3SD; no single direction) at 10 µM | 2,400 tested, 4% active | AID 493222;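 also: parental cells lack the transporter so any hit is non-specific; ratio is peak minus trough fluorescence over baseline after EC90 choline challenge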
TMEM16A reconf: reconfirmed blocker of mouse TMEM16A calcium-activated chloride channel; shares compounds with ANO1 block; HEK293 TMEM16A/YFP-H148Q, iodide quench fluorescence; ionomycin added to raise cell calcium; inhibition, % at 10 µM; 2,300 tested, 39% active; AID 652189;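 active = mean duplicate percent inhibition, scaled so buffer wells are 0 and the reference blocker 100, over three buffer SD above buffer mean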
TMEM16A Ca cntr: alters calcium mobilization in TMEM16A HEK293 cells, counter-screen | shares compounds with ANO1 block | TMEM16A/YFP HEK293, Fluo4 calcium mobilization | calcium response (% of ionomycin), % at 10 µM | 2,300 tested, 2% active | AID 652231;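 active = duplicate-averaged calcium signal over 20% of the ionomycin maximum, relative to buffer baseline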;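 also: each well's signal is peak minus trough fluorescence divided by its pre-addition baseline; 0% = buffer wells and 100% = ionomycin wells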
YFP-HEK293 quench: parental YFP-HEK293 iodide quench counter-screen activity; shares compounds with ANO1 block; ionomycin; YFP ratio F(max-min)/F0 at 10 µM; 2,300 tested, under 10 active;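 active = yellow fluorescent protein signal ratio exceeding the buffer control mean by over 5 SD of those controls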;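 also: ratio is mean of duplicate wells from kinetic YFP trace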
ClC-1 inh: rat ClC-1 inhibition, TMEM16A specificity screen | shares compounds with ANO1 block | CHO ClC-1-YFP, iodide influx fluorescence quench; iodide control reads 0, buffer control 100 | ratio percent, % at 10 µM | 2,300 tested, under 10 active | AID 652236;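 active = duplicate-mean ratio percent above the mean of iodide-only control wells, which defines zero, plus 5 of their SD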;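 also: higher percent means stronger block of ClC-1 iodide influx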
An asterisk follows results filed as active; i = inactive; . = not tested or not shown. In the library only some 2.5% were active in any assay of this set; here they are far more common.

SMILES | CHT allo act | CHT block | PKA-R2B act | ANO1 block | PKA-R1A act | TMEM16A act | CHT inh conf | HEK293 CHT ctr | TMEM16A reconf | TMEM16A Ca cntr | YFP-HEK293 quench | ClC-1 inh
Cc1ccc(C2=NS(=O)(=O)N(C)C(C(=O)N3CCOCC3)=C2)cc1 | i | i | -1 | i | 1 | i | . | . | . | . | . | .
CCOC(=O)CN1C(=O)S/C(=C/c2cc(C)n(C)c2C)C1=O | i | i | -6 | i | 7 | i | . | . | . | . | . | .
C=CCNC(=O)c1onc(CSc2ccc(C(C)C)cc2)c1C(=O)O | i | -5.2* | 11 | 25* | 7 | i | 61%* | i | i | i | -1 | -16
CCOC(=O)[C@@H]1[C@H]2COc3ccccc3[C@@H]2N2C(=O)N(c3cccc(Cl)c3)C(=O)[C@]12C | i | i | -2 | i | -4 | i | . | . | . | . | . | .
COc1ccc(C2C3=C(CC(C)(C)CC3=O)Nc3n[nH]c(C)c32)cc1 (centres undefined) | i | -7.6* | 0 | 100* | 0 | i | i | i | i | i | -1 | -8
